Bioassay records (PubChem BioAssay)
RXFP1 antagonist – RXFP1 (human) relaxin receptor antagonism. HEK293-RXFP1, relaxin-stimulated cAMP HTRF, 30 min; stronger effect = lower value. activity change, negative = inhibition, % at 57.5 µM. Q9HBX9. 350,000 compounds, 0.59% hits. AID 1259400;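 active means activity change of -60% or lower, but not beyond a set lower limit; inconclusive means change between -60% and -40%, or beyond the set limit; inactive means change above -40%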
gsp agonist – gsp mutant agonism; gsp mutant cells, cAMP HTRF, 30 min; Potency, µM (titrated, usually from 76.9 µM), usual class: activators; 340,000 compounds, 0.13% hits; AID 624287; active means well fitted activation curve with a large enough effect; inconclusive means small, poorly fitted or top-dose-only effect, or another doubt; inactive means no such curve, though single readings can be large or run the other way; cell line not stated here;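 further: phosphodiesterase inhibitor Ro 20-1724 added with compounds to block cAMP breakdown; nearly all actives have a fitted effect of over 60% in size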
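Cells in DMEM/10% FBS with G418 were pretreated with compounds in DMSO plus […] (300 uM stock) for 30 min at 37C. cAMP was measured by HTRF (cAMP-d2 plus anti-cAMP antibody-K) after 30 min at room temperature.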
Akt phos inh – Akt phosphorylation inhibition. Neuro2A IGF-stimulated pAkt S473 HTRF, 20 min; stronger effect = lower value. activity change, % for hits at 50 µM. 360,000 compounds, 0.32% hits. AID 651550; in the data active means activity change below about -80%; inconclusive means mostly about -51% to -80%
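Neuro2A cells in DMEM with 0.5% FBS, overnight at 37 deg C, given compound at single 50 µM final, then IGF (6 nM final) for 20 min at 37 deg C. Lysed; phospho-Akt Ser473 by HTRF after 24 h, 665/615 ratio.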
RXFP1 ag – agonists of human relaxin receptor RXFP1. Q9HBX9. HEK293T-RXFP1 cAMP TR-FRET, 30 min; response scale: percent of porcine relaxin response, buffer zero. Potency, µM (series often up to 57.5 µM), hits mostly activators. 370,000 compounds, 0.3% hits. AID 2676; active means well fitted activation curve with a large enough effect; inconclusive means small, poorly fitted or top-dose-only effect; further: nearly all actives have a fitted effect of over 60% in size
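HEK293 cells stably expressing RXFP1, treated 30 min at 37C with compounds plus PDE4 inhibitor Ro 20174; cAMP measured by HTRF TR-FRET. Normalized to buffer and 29 nM porcine relaxin; EC50 by Hill fit.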
gsp antagonist – antagonists of gsp mutant (McCune-Albright syndrome) | gsp-mutant cells, cAMP HTRF, 30 min | Potency, µM (titrated, usually from 76.9 µM), most hits filed as inhibitors | 340,000 compounds, 0.4% hits | AID 624288; calls by dose curve; cell line not stated here;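 further: intracellular cAMP measured with PDE inhibitor Ro 20-1724 present during compound exposure; nearly all actives have a fitted effect of over 65% in size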
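Cells in G418 medium, seeded 16-24 h, 37C; buffer exchange to DPBS + 1 mM CaCl2, 0.5 mM MgCl2, 0.05% BSA; cpds in DMSO + […] (300 uM stock), 30 min 37C; HTRF cAMP detection.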
Numbers stand for hits; 0 = inactive; ? = inconclusive; - = no result given; [ ] = remark or other dose. Hits are enriched below; roughly 1.2% of the tested compounds scored in any of these assays.

SMILES | RXFP1 antagonist | gsp agonist | Akt phos inh | RXFP1 ag | gsp antagonist
Cc1cccc(C2=NCC(=O)N(CC(=O)NCc3ccco3)c3sc4c(c32)CCCC4)c1 | -69.2 | 0 | 0 | 0 | ?
Oc1ccc([C@H]2CNCc3c2ccc(O)c3O)cc1O | 0 | - | - | - | -
C#C[C@]1(O)C=C[C@H]2[C@@H]3CCC4=CC(=O)CC[C@@H]4[C@H]3CC[C@@]21CC | 0 | - | - | - | -
CC(C)c1ccc(N2C(=O)NC(=O)/C(=C/C=C/c3ccco3)C2=O)cc1 | -80.3 | 0 | 0 | 0 | 0
C=CCc1cc(C=C2C(=O)NC(=O)NC2=O)cc(OC)c1OCc1ccc(C(=O)O)cc1 | 0 | 0 | 0 | 0 | 0
O=C(N[C@@H]1N=C(c2ccccc2F)c2cccc3c2N(CC3)C1=O)c1cc2ccccc2[nH]1 | 0 | - | - | - | -
C[C@]12CC[C@H]3[C@@H](CCC4=CC(=O)CC[C@@]43C)[C@@H]1CC[C@@H]2C(=O)O | 0 | - | - | - | -
CCO[C@H]1O[C@@H]2OC3(C)CC[C@H]4[C@H](C)CC[C@@H]([C@H]1C)[C@@]24OO3 | 0 | - | - | - | -
CN(C)CCN=Cc1c(O)n(Cc2ccc3c(c2)OCO3)c(=S)[nH]c1=O | 0 | 0 | 0 | 0 | 0
Cc1nc2ccccc2c(=O)n1/N=C/c1cc(Br)cc(Br)c1O | -79 | 0 | 0 | - | ?
Cc1cc(C)cc(N2C(=O)NC(=O)/C(=C\C=C\c3ccco3)C2=O)c1 | 0 | 0 | 0 | 0 | 0
CCOc1ccc(-n2nc3c(=S)[nH]nc(C)c3c2C)cc1 | 0 | ? | 0 | 5.62µM | 0
COc1ccc(CNCCc2c(C)[nH]c3ccc(OC(F)(F)F)cc23)c(OC)c1 | -83.4 | ? | 0 | 0 | 0
CCOC(=O)c1ccc(-[n+]2c(-c3ccccc3)cc(-c3ccccc3)cc2-c2ccccc2)cc1 | - | - | 0 | 0 | 0
Cn1c(O)c(N=Nc2cccc(S(=O)(=O)N3CCOCC3)c2)c(=O)n(C)c1=O | 0 | ? | 0 | 10µM | 0
NC1=C([N+](=O)[O-])C(c2ccc3c(c2)OCO3)c2c(c3ccccc3oc2=O)O1 (stereo unspecified) | 0 | 0 | 0 | 0 | 0
C=CCc1cc(C=C2C(=O)N(C)C(=O)N(C)C2=O)cc(OCC)c1OCc1ccccc1 | -77.0 | 0 | 0 | 0 | 0
CSc1ccc(CN2CCN(C(=O)COc3ccc(C)cc3)CC2)cc1 | 0 | 3.2µM | 0 | 0 | 0
O=C(c1ccco1)c1cn(Cc2ccccc2)c2ccccc12 | 0 | ? | -86.8% | 0 | 0
COCCOCCO | 0 | - | - | - | -
O=C(c1ccc2c3c(cccc13)CC2)C1CCCN(CC2CC2)C1 (stereo unspecified) | -63 | 0[15.4 µM] | 0 | 0 | 0
C[n+]1c(-c2ccccc2)cc(-c2ccc(Cl)cc2)cc1-c1ccccc1 | -88 | 0 | 0 | 0 | 0
O=C(O)c1ccc(/C=C/c2nc3ccccc3c(=O)n2-c2ccc(Br)cc2)cc1 | 0 | 0 | 0 | 0 | 14.1µM
